The nature of experiment [1]: qHTS of pediatric cancer cell lines to identify multiple opportunities for drug repurposing: Primary screen for TC32 cells (AID 1347089). Further: nearly all actives have a fitted effect of over 60% in size. As to conditions: TC32 Ewing sarcoma viability, CellTiter-Glo luminescence, 48 h; series mostly up to 45.8 µM. The procedure, abridged:
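qHTS, TC32, 48 h drug treatment, CellTiter-Glo luminescence as a proxy for metabolically active cells; primary top concentration 46 µM (MIPE 11-pt, NPC 8-pt); confirmatory 11-pt.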
(In general: In qHTS, concentration-response curves come from the screen itself.)

A short description of experiment [2]: qHTS of pediatric cancer cell lines to identify multiple opportunities for drug repurposing: Primary screen for A673 cells (AID 1347092). Further: nearly all actives have a fitted effect of over 45% in size. As to conditions: A673 Ewing sarcoma viability, CellTiter-Glo ATP luminescence, 48 h; series mostly up to 46 µM. The procedure, abridged:
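Luminescence from CellTiter-Glo, taken after 15 min at room temperature, served as the proxy for metabolically active cells following 48 h treatment. Both potency and efficacy were taken from curves fitted to the titration data.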

Experiment [3] in a line: qHTS of pediatric cancer cell lines to identify multiple opportunities for drug repurposing: Primary screen for U-2 OS cells (AID 1347096). Further: nearly all actives have a fitted effect of over 50% in size. The settings on record: U-2 OS viability, CellTiter-Glo luminescence, 48 h; series mostly up to 46 µM. The essentials:
(§1)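 Viability after 48 h compound treatment at 37C, 500-1,000 cells/well, read as ATP luminescence with CellTiter-Glo. Primary screens used 11-point (MIPE, 0.78 nM-46 µM) or 8-point (NPC, 0.59 nM-46 µM) final concentrations; follow-up screens used 11-point dilutions.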

A short description of experiment [4]: qHTS of pediatric cancer cell lines to identify multiple opportunities for drug repurposing: Primary screen for NB1643 cells (AID 1347099). Further: nearly all actives have a fitted effect of over 50% in size. As to conditions: NB1643 neuroblastoma viability, CellTiter-Glo luminescence, 48 h; series mostly up to 46 µM. The procedure, abridged: (§2)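 Primary screen of approved and investigational compounds on cells in growth media at 37 degrees C, 5% CO2. MIPE set at 11-point and NPC set at 8-point dilutions; viability scored by ATP-based luminescence at 48 hours.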

Experiment [5] in a line: qHTS of pediatric cancer cell lines to identify multiple opportunities for drug repurposing: Primary screen for LAN-5 cells (AID 1347100). As to conditions: LAN-5 neuroblastoma viability, CellTiter-Glo luminescence, 48 h; series mostly up to 46 µM. The procedure, abridged: as §1
Experiment [6] can be described thus: qHTS of pediatric cancer cell lines to identify multiple opportunities for drug repurposing: Primary screen for BT-12 cells (AID 1347101). Further: nearly all actives have a fitted effect of over 25% in size. As to conditions: BT-12 viability, CellTiter-Glo luminescence, 48 h; series mostly up to 57.3 µM. The essentials: (§3)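 Cells (500-1,000/well) rested 5 h, then received compounds for 48 h; metabolically active cells were measured by CellTiter-Glo luminescence. Final concentrations spanned up to 46 µM (MIPE, 11-point) or 0.59 nM-46 µM (NPC, 8-point) in primary screens, 11-point in follow-ups.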

Experiment [7] is described as follows: qHTS of pediatric cancer cell lines to identify multiple opportunities for drug repurposing: Primary screen for OHS-50 cells (AID 1347103). Further: nearly all actives have a fitted effect of over 40% in size. As to conditions: OHS-50 osteosarcoma viability, CellTiter-Glo luminescence, 48 h; series mostly up to 57.3 µM. The procedure, abridged: as §3
A short description of experiment [8]: qHTS of pediatric cancer cell lines to identify multiple opportunities for drug repurposing: Primary screen for NB-EBc1 cells (AID 1347095). The settings on record: NB-EBc1 neuroblastoma viability, CellTiter-Glo luminescence, 48 h; series mostly up to 46 µM. The essentials: as §2
The nature of experiment [9]: qHTS of pediatric cancer cell lines to identify multiple opportunities for drug repurposing: Primary screen for Rh18 cells (AID 1347102). Further: nearly all actives have a fitted effect of over 65% in size. The settings on record: Rh18 rhabdomyosarcoma viability, CellTiter-Glo luminescence, 48 h; series mostly up to 46 µM. The essentials: as §1
A short description of experiment [10]: NS1 protein of Zika virus - qHTS assay to identify small molecule inhibitors in human HEK 293 cells (AID 1347053). Further: nearly all actives have a fitted effect of over 55% in size. As to conditions: HEK293 ZIKV MR766 infection, NS1 TR-FRET, 24 h; series mostly up to 46.1 µM. The essentials:
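HEK 293 cells pretreated with compound for 1 h, then infected with ZIKV MR766 (MOI 0.5) for 24 h at 37 C. NS1 detected by TR-FRET with two anti-NS1 antibodies; normalized to uninfected (0%) and infected (100%) wells.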

Experiment [11] in a line: qHTS of pediatric cancer cell lines to identify multiple opportunities for drug repurposing: Primary screen for SJ-GBM2 cells (AID 1347091). The settings on record: SJ-GBM2 viability, CellTiter-Glo luminescence, 48 h; series mostly up to 46 µM. The essentials:
(§4)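 Viability measured as metabolically active cells via CellTiter-Glo luminescence following 48 hours of compound exposure, 11-point dilutions in confirmatory testing. 500-1,000 cells/well plated 5 hours before dosing; controls were DMSO and 2.3 µM bortezomib.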

The nature of experiment [12]: qHTS of pediatric cancer cell lines to identify multiple opportunities for drug repurposing: Primary screen for SK-N-MC cells (AID 1347093). As to conditions: SK-N-MC viability, CellTiter-Glo luminescence, 48 h; series mostly up to 46 µM. The procedure, abridged: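 Metabolically active cells were quantified by ATP-dependent luminescence (CellTiter-Glo, 15 min at room temperature) following 48 h treatment. Cells had been plated at 500-1,000 per well and settled for 5 h beforehand.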

A short description of experiment [13]: qHTS of pediatric cancer cell lines to identify multiple opportunities for drug repurposing: Primary screen for BT-37 cells (AID 1347094). The settings on record: BT-37 viability, CellTiter-Glo luminescence, 48 h; series mostly up to 57.3 µM. The procedure, abridged:
as §2

Experiment [14] can be described thus: qHTS of pediatric cancer cell lines to identify multiple opportunities for drug repurposing: Primary screen for Saos-2 cells (AID 1347097). Further: nearly all actives have a fitted effect of over 40% in size. As to conditions: Saos-2 viability, CellTiter-Glo ATP luminescence, 48 h; series mostly up to 46 µM. The procedure, abridged:
as §2

The nature of experiment [15]: qHTS of pediatric cancer cell lines to identify multiple opportunities for drug repurposing: Primary screen for SK-N-SH cells (AID 1347098). Further: nearly all actives have a fitted effect of over 65% in size. As to conditions: SK-N-SH viability, CellTiter-Glo luminescence, 48 h; series mostly up to 57 µM. The essentials: as §3
The nature of experiment [16]: qHTS of pediatric cancer cell lines to identify multiple opportunities for drug repurposing: Primary screen for DAOY cells (AID 1347090). Further: nearly all actives have a fitted effect of over 55% in size. The settings on record: DAOY medulloblastoma viability, CellTiter-Glo luminescence, 48 h; series mostly up to 46 µM. The procedure, abridged: as §4

Inconclusive results are not listed. The source made the active and inactive calls. The call rests on the fitted dose curve; in most records, active means well fitted curve in the direction sought with a large enough effect; inconclusive means small, poorly fitted or top-dose-only effect, or another doubt; inactive means no such curve, though single readings can be large; an effect the other way counts as inactive or inconclusive.
Potency means the concentration at half of the fitted maximal effect.

As to `COCC(=O)NCC=Cc1ccc2ncnc(Nc3ccc(Oc4ccc(C)nc4)c(C)c3)c2c1`, the Potency result in experiment [1] and in experiment [3] was “inactive” each time. Further, the Potency in [2] is 4.69 µM (active); in [4], 20.9 µM (active); in experiment [5] it was 18.7 µM (active); in experiment [6] it was 19.3 µM (active); in [7], 19.3 µM (active).
For the molecule `COc1ccc(-c2c(-c3ccc(O)cc3O)n[nH]c2C)cc1`, the Potency entry in experiment [1], in [3] and in [9] was “inactive” in each case. Also, the Potency in [8] was 38.2 µM (active); in experiment [7], 44.4 µM (active).
`Cc1cc2c(F)c(Oc3ncnn4cc(OC[C@@H](C)O)c(C)c34)ccc2[nH]1`: the Potency in [10] was 0.935 µM (active); in experiment [11] it was 10.5 µM (active); in experiment [12] it was 0.264 µM (active); in [13], 27.3 µM (active); in experiment [8] it was 13.2 µM (active); in [14] it was 18.7 µM (active). In addition, the Potency in experiment [15] is 24.1 µM (active); in [5] it was 20.9 µM (active); in [7] it was 30.6 µM (active).
`COc1cc(F)c(F)c(Nc2ccc(I)cc2F)c1NS(=O)(=O)C1(C[C@H](O)CO)CC1`: the Potency entry in experiment [10], in experiment [1], in experiment [13], in experiment [8], in experiment [4] and in [5] was “inactive” throughout. Further, in [9], the Potency result is “inactive”. Besides, the Potency in experiment [12] was 16.6 µM (active).
In the case of `CNC(=O)c1ccccc1Sc1ccc2c(/C=C/c3ccccn3)n[nH]c2c1`, the Potency in experiment [11] was 5.31 µM (active); in [12] it was 2.99 µM (active); in experiment [8] it was 1.5 µM (active); in experiment [14] it was 13.3 µM (active); in experiment [9], 10.6 µM (active); in experiment [7], 17.4 µM (active).
As to `COc1ccccc1[C@H](c1cccc2ccccc12)[C@@](C)(C#N)C(=O)N1CCC(c2cccc(C(F)(F)F)c2)CC1`, the Potency entry in [10] was “inactive”. Moreover, the Potency in [12] is 1.18 µM (active); in [13] it was 17.2 µM (active); in [8] it was 6.62 µM (active); in experiment [15], 19.2 µM (active); in experiment [7] it was 1.09 µM (active).
On to `CC[C@H](Nc1ncnc2nc[nH]c12)c1nc2cccc(F)c2c(=O)n1-c1ccccc1`, for which the Potency result in experiment [10] was “inactive”. For the same molecule, the Potency in experiment [12] was 0.935 µM (active); in experiment [8] it was 14.8 µM (active); in [14], 9.35 µM (active); in experiment [15], 7.64 µM (active); in [4], 16.6 µM (active); in [5], 20.9 µM (active). Besides, the Potency in [7] is 6.85 µM (active).
With `Cc1cc(-c2ccc(CC(=O)Nc3ccc(-c4cccnc4)cc3)cc2)ccn1`, the Potency entry in [1] and in experiment [9] was “inactive” in each case. For the same molecule, the Potency in experiment [2] is 23.5 µM (active); in experiment [12], 9.35 µM (active).
Take `CCOC(=O)N[C@@H]1CC[C@@H]2[C@@H](C1)C[C@H]1C(=O)O[C@H](C)[C@H]1[C@@H]2C=Cc1ccc(-c2cccc(F)c2)cn1`: the Potency entry in [10], in experiment [1] and in [9] was “inactive” in each case. Besides, the Potency in [12] and in [4] was 16.6 µM (active) throughout.
Regarding `Cc1cc(Nc2nc(N[C@@H](C)c3ncc(F)cn3)ncc2Cl)n[nH]1`, the Potency result in experiment [10] is “inactive”. Besides, the Potency is 2.96 µM (active) in experiment [16]; 23.5 µM (active) in [11]; 1.18 µM (active) in [2]; 3.72 µM (active) in [12]; 15.3 µM (active) in [13]; 18.7 µM (active) in experiment [8]. Besides, the Potency in experiment [15] was 15.2 µM (active); in experiment [4], 1.32 µM (active); in experiment [6] it was 34.3 µM (active); in [7] it was 15.3 µM (active).
Regarding `CC1(C)Cc2c(-c3ccccc3)c(-c3ccc(Cl)cc3)c(CC(=O)O)n2C1`, the Potency entry in experiment [1], in experiment [3] and in experiment [9] was “inactive” throughout. In addition, the Potency in experiment [12] is 26.4 µM (active); in [14], 33.2 µM (active).
For `Cc1ccccc1C(C(=O)NC1CCCC1)N(C(=O)Cn1cnc2ccccc21)c1cccc(F)c1` (stereo not drawn), the Potency result in experiment [1], in experiment [16], in experiment [11], in experiment [2], in experiment [8] and in [3] was “inactive” throughout. Also, the Potency result in [15] and in experiment [5] was “inactive” in each case.
For `CO[C@@H]1[C@H](N(C)C(=O)c2ccccc2)C[C@H]2O[C@]1(C)n1c3ccccc3c3c4c(c5c6ccccc6n2c5c31)C(=O)NC4`, the Potency in [11] was 0.833 µM (active); in experiment [2], 0.935 µM (active); in experiment [12], 0.662 µM (active); in experiment [3], 3.72 µM (active); in experiment [14], 0.833 µM (active); in [5] it was 0.526 µM (active). In addition, the Potency in [9] was 1.32 µM (active); in experiment [7], 2.17 µM (active).
For the molecule `COc1ccc(-c2ccc3c(N4CCOC[C@H]4C)nc(N4CCOC[C@H]4C)nc3n2)cc1CO`, the Potency was 0.165 µM (active) in [1]; 0.0083 µM (active) in [11]; 0.0235 µM (active) in experiment [2]; 0.0047 µM (active) in [12]; 0.0544 µM (active) in experiment [13]; 0.0332 µM (active) in [8]. For the same molecule, the Potency is 0.132 µM (active) in experiment [9] and 0.0544 µM (active) in experiment [7]. In [15], the Potency result was “inactive”.
Turning to `COc1c(Cl)cc2c([nH]c3cnccc32)c1NC(=O)c1cccnc1C`, the Potency entry in experiment [10], in experiment [8], in [3] and in [5] was “inactive” throughout. The Potency in [2] was 0.469 µM (active); in experiment [12] it was 1.32 µM (active).
Regarding `CCCCCCCc1ccc(CCc2cccc(O)c2C(=O)O)cc1`, the Potency entry in experiment [1], in experiment [3], in experiment [14], in [4], in [5] and in experiment [9] was “inactive” in each case. Also, the Potency in [11] was 23.5 µM (active); in experiment [12], 9.35 µM (active).

Values taken from PubChem BioAssay (NCATS).
